Shiga toxin inh – blocks Shiga toxin action in Vero cells; Vero cells, Shiga toxin protein synthesis inhibition reporter; inhibition, % at 38.7 µM; 9.2% of 290,000 active; in the data active means inhibition mostly above about 28%, no sharp cut-off; inactive means mostly below about 43%
Pf growth 48h – inhibits P. falciparum growth in the first generation, 48 h; Potency, µM (doses to about 28.7 µM), actives largely listed as inhibitors; P. falciparum luciferase growth in erythrocytes, 48 h; AID 504832; 5.9% of 310,000 active
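Here the parasites carry a stable luciferase gene and grow inside erythrocytes in Albumax-based RPMI medium with compound for one erythrocytic cycle. Activity is scored as loss of luminescent signal.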
CHX counter – counter-screen for Shiga toxin inhibitors: cycloheximide protein synthesis inhibition. cell reporter, cycloheximide protein synthesis inhibition counterscreen. max response, %. 12% of 300,000 active. AID 2314; in the data active means max response mostly above about 13%, no sharp cut-off; inactive means mostly below about 14%; further: read at 38.3 µM for the half of the compounds with a filed dose
Pf growth 96h – P. falciparum growth inhibition at 96 hour, primary screen for plastid delayed-death inhibitors; P. falciparum luciferase reporter growth, 96 h; Potency, µM (highest dose often 28.7 µM), most hits filed as inhibitors; 6.9% of 320,000 active; AID 504834
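Luminescence readout: decreased luciferase signal marks inhibited growth of reporter-expressing P. falciparum in infected red cells (2% hematocrit, 0.05% parasitemia final), exposed to compound two generations (96 h, 37 C, 5% CO2).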
A number is an active result; i = inactive; ? = inconclusive; nt = no result given; + = active, no number; ! = not active in a repeat. Compounds with a hit are over-represented: about 21% of the library has one in this group of screens. Unless noted, the call rests on the fitted dose curve; in most records, active means well fitted inhibition curve with a large enough effect; inconclusive means small, poorly fitted or top-dose-only effect, or another doubt; inactive means no such curve, though single readings can be large or run the other way.

SMILES	Shiga toxin inh	Pf growth 48h	CHX counter	Pf growth 96h
O=C(c1ccc(OC2CCN(Cc3ccccn3)CC2)cc1)N1CCC[C@H]1CO	i	i	i	3.7µM
CNC(=S)N/N=C/c1cn(Cc2c(F)cccc2Cl)c2ccccc12	i	?	i	?
C=CCn1c(N2CCN(c3ccc(OC)cc3)CC2)nc2c1c(=O)[nH]c(=O)n2C	i	i	i	i
Cc1ccc(CNC(=O)CN(Cc2cccs2)C(=O)C2(C)CC(=O)N=C3C=CC=CN32)cc1 (stereo unspecified)	i	i	i	1.7µM
Nc1c(C(=O)Nc2ccc(F)cc2)nnn1-c1cccc(C(F)(F)F)c1	i	i	15.0	9.28µM
CCc1nc2cc(Cl)c(Cl)cc2[nH]1	i	i	10.7	i
COc1cccc(CC2CC(=O)N(c3ccc4c(C)cc(=O)oc4c3)C2=O)c1 (stereo unspecified)	i	i	i	i
Cc1cc(C)cc(OCc2ccc(C(=O)NN)o2)c1	i	i	i	i
Cc1ccc(NC(=O)c2ccnc(C(C)(C)C)c2)cc1	71	i	16	i
CC1(C)CC(=O)c2sc(NC(=O)C(C)(C)C)nc2C1	92	i	40	i
Cc1ccccc1S(=O)(=O)Cc1ccc(C(=O)NCc2cccnc2)o1	i	i	i	9.28µM
O=C(COC(=O)C1=NN(c2ccccc2)C(=O)CC1)Nc1ccc([N+](=O)[O-])cc1C(F)(F)F	nt	i	nt	i
O=C(CN1CCN(c2ccccc2)CC1)N1CCc2ccccc21	i	i	i	i
O=S(=O)(c1ccccc1)N1CCN(C(c2ccccc2)c2ccc(OC(F)(F)F)cc2)CC1 (stereo unspecified)	i	nt	i	i
Cc1ccc2oc(=O)c3cc(C(=O)N4CCN(C(=O)c5ccco5)CC4)sc3c2c1	i	i	i	?
Cc1cccc(/C=N\NC(=O)c2sccc2-n2cccc2)c1	114	i	65	i
NC(=O)c1ccccc1NC(=O)/C=C/c1cccc(Cl)c1	118	i	45	i
O=C(C1COc2ccccc2O1)N1CCc2ccccc2C1 (stereo unspecified)	60	i	29	?
CC(=O)N1CCCN(Cc2nc(C3(c4ccc(C)cc4)CCCC3)no2)CC1	i	i	i	i
CC(=O)Nc1ccc(S(=O)(=O)Oc2ccc3c(c2)C(C)=CC(C)(C)N3)cc1	i	i	16	i
CCOC(=O)c1c(C)[nH]c(C)c1C(=O)CSc1nnc(-c2ccc(OC(F)F)cc2)o1	i	nt	i	?
CC1=C(C(=O)OCCOC(C)C)C(c2cc3c(cc2Br)OCO3)CC(=O)N1 (stereo unspecified)	i	?	i	nt
CCOc1ccc(NC(=O)CN(C)C(=O)COc2cccc3c2OC(C)(C)C3)cc1OCC	nt	13µM	nt	?
CC(=O)O[C@H]1C[C@@]2(C)[C@H](C[C@@H](O)[C@H]3[C@@]4(C)CC[C@@H](O)[C@@H](C)[C@H]4CC[C@@]32C)C1=C(CCC=C(C)C)C(=O)O	nt	i	nt	?
CCCCc1ccc(NC(=O)Nc2cccnc2)cc1	153	?	76	i
SMILES	Shiga toxin inh	Pf growth 48h	CHX counter	Pf growth 96h
O=c1ccnc(SCn2nnc3ccccc3c2=O)[nH]1	i	i	i	nt
CCc1nc(SCC(=O)NC2CC2)c2c(C)c(C)sc2n1	i	i	i	4.65µM
Cc1ccc(NS(=O)(=O)c2ccc(-c3ccc(=O)[nH]n3)o2)cc1N(C)C	60	i	44	i
COc1cc(/C=C/c2nc3ccccc3c(=O)[nH]2)cc(Br)c1O	i	?	i	?
COc1ccc(Cn2c(-c3ccc(Br)cc3)c[n+]3ccccc23)cc1	49	0.66µM	57	0.13µM
Cc1ccc(S[C@@H](CCN2CC[C@H](C)CCC2=O)c2ccccc2)cc1	i	?	i	9.3µM
COc1ccc(C(=O)/C=C/C(=O)N(Cc2ccccc2OC)C(C(=O)NC2CCCCC2)c2ccncc2)c(O)c1 (stereo unspecified)	i	12µM	i	i
CCN(Cc1ccccc1)C(=O)c1ccc(N(C)S(=O)(=O)c2ccc(C)cc2)cc1	nt	15µM	nt	?
CCOC(=O)c1ccc(NC(=O)CSc2ccc(-c3ccncc3)nn2)cc1	i	i	i	?
Cc1cc(-c2ccccc2)nc(SCc2ccc(C(=O)O)cc2)n1	i	i	i	i
COCCCNc1nc(N)c([N+](=O)[O-])c(Nc2cc(OC)ccc2OC)n1	i	i	i	?
O=C(NCc1ccccc1)c1ccc(CS(=O)(=O)c2ccccc2)o1	i	nt	i	10.4µM
CSc1nsc(NC(=O)Cc2ccccc2)n1	86	i	46	i
CC(CC(=O)N1CCN(S(=O)(=O)c2ccc([N+](=O)[O-])cc2)CC1)c1ccccc1 (stereo unspecified)	nt	i	nt	?
O=C(Nc1nc(-c2cc(Cl)sc2Cl)cs1)c1ccc(Br)s1	i	nt	i	i
Nc1c(Cl)ncnc1N/N=C/c1ccccn1	+	2.1µM	25	2.9µM
O=C1CCCC2CCCCN12 (stereo unspecified)	i	nt	i	nt
CCCc1c(C(=O)NNc2ccccc2OC)cnn1-c1ccccc1	40.9	?	23.5	9.28µM
Cc1ccc2nc(Nc3nc(CSc4nnc(C)s4)cc(=O)[nH]3)nc(C)c2c1	i	?	i	3.29µM
Cc1c(C(C)C[C@H](C)O)oc(=O)c2c1Oc1c(C)c(C(C)C[C@H](C)O)oc(=O)c1C2 (stereo partly specified)	nt	i	nt	i
O=c1cc(-c2ccccc2)[nH]n1-c1nc2ccccc2s1	i	i	i	5.22µM
Cc1ccc(NC(=O)N2CCCC(c3ccccc3)C2)cc1 (stereo unspecified)	i	i	22.3	i
COc1ccc(-n2nnc3c(SCC(=O)NCc4ccco4)ncnc32)cc1	i	i	19	i
O=C(N/N=C\c1ccc(OC(=O)c2cccs2)cc1)c1ccc(Cl)cc1	i	i	i	i
CC#CC#Cc1cccc(=O)o1	61.1	11.7µM	25.4	10.4µM
SMILES	Shiga toxin inh	Pf growth 48h	CHX counter	Pf growth 96h
NS(=O)(=O)c1ccc(NC(=O)C2Cc3ccccc3C(=O)O2)cc1 (stereo unspecified)	i	i	i	i
CC1CC=CC2C1C(=O)N(Cc1ccccc1)C2c1ccc(/C=C/c2ccccc2)cc1F (stereo unspecified)	i	nt	i	nt
CCOC(=O)c1sc(NC(=O)COC(=O)Cn2cnc3ccccc32)c(C(=O)OCC)c1C	i	?	i	?
COc1ccccc1NC(=O)CCSc1nc(C)cc(C)n1	i	i	i	?
C/C(=N\Nc1ncc(Cl)cc1Cl)c1ccccn1	119	i	43	?
CC(=O)Oc1ccccc1C1=NN(C(=O)/C=C/c2ccccc2)C(c2ccccc2)C1 (stereo unspecified)	i	?	i	?
O=C(CSc1n[nH]c(=O)n1C1CC1)c1c[nH]c2ccccc12	nt	i	nt	i
Fc1ccc(N/N=C/c2ccncc2)c(F)c1	50.0	i	39.9	i
COc1ccc(NC(=O)COc2cccc3c2CCN(C)C3=O)c(OC)c1	i	?	i	?
Cn1cc([C@@H]2C[C@H]3CN(C4CCCC4)C(=O)[C@]34CCCN24)c(-c2ccccc2)n1	i	5.22µM	i	i
COC(=O)c1ccc(C)c(NC(=O)CN(c2ccccc2)S(=O)(=O)N(C)C)c1	i	i	i	?
Cn1c2c(c(=O)n(C)c1=O)C(c1cc3c(cc1Br)OCO3)CC(=O)N2 (stereo unspecified)	i	i	i	9.3µM
CCOC(=O)c1sc(NC(=O)CSc2nccn2C)nc1C	112	i	35	i
CCOC(=O)c1c(-c2ccc(C)cc2)csc1NC(=O)CCSc1nnc2ccccn12	i	i	i	i

Compound activity: PubChem, National Center for Advancing Translational Sciences (NCATS)
